57 compounds from PubChem BioAssay AID1490 (National Center for Advancing Translational Sciences (NCATS), 2009) can be followed below.

SMILES strings stand for the structures. The campaign covered roughly 310,000 compounds. About 11,000 (3.5%) were called active. Another 4% or so got no clear call; they are omitted. The entries come from a sample that favours actives as a whole. More than one record can exist for a structure, and the calls need not agree. Unmarked numbers belong to inactive results. Calls come from the whole dose curve; as a rule, active = well fitted inhibition curve with a large enough effect; inconclusive = small, poorly fitted or top-dose-only effect, or another doubt; inactive = no such curve, though single readings can be large or run the other way.
Potency is the fitted concentration of half-maximal effect.

This test deals with 4'-phosphopantetheinyl transferase ffp (Bacillus subtilis) (UniProt Q9F4F7). Description: qHTS Assay for Inhibitors of Bacillus subtilis Sfp phosphopantetheinyl transferase (PPTase).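 For largest response in the series, negative = inhibition: 0% = enzyme reaction without inhibitor and -100% = no enzyme wells.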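 Note: the enzyme is Sfp with the accession as filed and its product quenches rhodamine fluorescence.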 Conditions: Biochemical Sfp PPTase activity. An outline of the steps: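 Step 1, compound plus 15 nM Sfp-PPTase, 15 min, room temperature. Step 2, add rhodamine-CoA (5 uM) and BHQ-2-YbbR (12.5 uM). Step 3, read 525/598 nm fluorescence at 0 and 30 min.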
On the technique in general: qHTS replaces the single test concentration by a dilution series.
In the case of `C=CCNC(=S)N/N=C/c1ccc(C)s1`, the largest response in the series, negative = inhibition is 10%.
Same read-out and setting: then `CN(Cc1ccccc1)C(=O)CSc1nc2ccccc2[nH]1`, with 9.63%; and `COc1cc(S(=O)(=O)Nc2ncn[nH]2)ccc1Cl`, with -14.8%.
In the case of `Cc1ccc(-c2c3c(=O)n(C)c(=O)n(C)c3cn2-c2ccccc2O)cc1`, the Potency is 56.2 µM (active).
With `Cc1csc(NC(=O)NC2(C(F)(F)F)Oc3ccccc3O2)n1`, the Potency was 8.91 µM (active).
As to `COc1ccc(C(=O)CC(=O)C(=O)Nc2cc([N+](=O)[O-])ccc2OC)cc1`, the largest response in the series, negative = inhibition was 1.31%.
Same read-out and setting: then `CN(CC(=O)NCCN1CCOCC1)S(=O)(=O)c1ccc(F)cc1`, with 16.5%.
For the compound `O=c1oc2ccccc2cc1-c1cn(-c2ccccc2)c(=S)[nH]1`, the Potency was 35.5 µM (active).
For the compound `CC(Sc1sc(=S)sc1SC(C)C(=O)O)C(=O)O` (stereo not drawn), the Potency was 79.4 µM (active).
`Cc1ccccc1NC(=O)CCOc1ccccc1`: the largest response in the series, negative = inhibition is 2%.
Regarding `Cc1ccc(NC(=O)O[C@@H]2C(=O)c3cc(Br)ccc3O[C@H]2c2ccc3c(c2)OCO3)cc1Br`, the largest response in the series, negative = inhibition is -5.42%.
On to `O=C(Nc1ccc(N2CCOCC2)c(Cl)c1)c1ccc(S(=O)(=O)N2CCOCC2)cc1`, for which the largest response in the series, negative = inhibition was 10.6%.
Regarding `COc1ccccc1NC(=O)CSc1nc2sc(C)c(C)c2c(=O)n1Cc1ccco1`, the Potency is 20 µM (active).
In the case of `CC(=O)c1sc(N/N=C\c2ccc(C)cc2)nc1C`, the largest response in the series, negative = inhibition is -20.4%.
`COC(=O)[C@@]1(Cc2ccc(F)cc2)[C@H]2c3cc(C(=O)N4CCCC4)n(Cc4ccc(OC(F)(F)F)cc4)c3C[C@H]2CN1C(=O)c1ccccc1`: the largest response in the series, negative = inhibition was 24.5%.
Still for that read-out and setting: next, `CCC(=O)c1cn(CCOc2ccccc2OC)c2ccccc12`: 2.97%.
Regarding `COc1ccccc1C(=O)NC(=S)Nc1ccccc1N1CCCCC1`, the largest response in the series, negative = inhibition was 5.21%.
For the compound `CCOC(=O)c1[nH]c2c(c1-c1ccccc1)C(=O)CC(c1ccc(Cl)cc1)C2` (stereo not drawn), the largest response in the series, negative = inhibition was 5.24%.
The same measure, in the same setting: then `O=S(=O)(c1ccc(Br)cc1)c1nc(-c2ccccc2)oc1N1CCOCC1`, with -5.06%; and `O=C(O)CCC(=O)N(Cc1ccccc1)Cc1ccccc1`, with 17.6%; and `COc1ccc(NC(=O)CCCN2C(=O)C(c3ccccc3)Oc3cccnc32)cc1` (stereo not drawn), with 1.64%.
With `Cc1cc(C(=O)N/N=C/c2ccc(O)c([N+](=O)[O-])c2)c(C)n1-c1ccc(F)cc1`, the largest response in the series, negative = inhibition was -9.8%.
Turning to `COC/C=C/C1=CC2=CC(=O)C(C)(OC(=O)CCC(=O)OC)C(=O)C2=CO1` (stereo not drawn), the Potency was 56.2 µM (active) and the largest response in the series, negative = inhibition was -28.3%.
On to `CC(C)C(=O)NCC(c1cccs1)S(=O)(=O)c1ccc(F)cc1` (stereo not drawn), for which the largest response in the series, negative = inhibition is 0.881%.
For `COCCNC(=O)Nc1ccc2nc(-c3ccco3)c(-c3ccco3)nc2c1`, the Potency is 4.47 µM (active).
Turning to `COc1ccc(-c2nnc3ccc(SCc4ccccc4)nn23)cc1`, the largest response in the series, negative = inhibition was -4.23%.
On the same count and under the same terms, then `O=C(NC(=S)Nc1ccc(S(=O)(=O)N2CCOCC2)cc1)c1ccccc1[N+](=O)[O-]`, with -9.64%; and `COc1cc(NS(=O)(=O)c2ccc(NC(=S)NC(=O)c3ccc(Br)cc3)cc2)ncn1`, with 1.72%.
Same read-out and setting: next, `COc1ccc(C)cc1N(CC(=O)NC(C)c1ccccc1)S(C)(=O)=O` (stereo not drawn): 4.53%.
`CCCCC(=O)Nc1nnc(S(=O)(=O)N(C)Cc2ccco2)s1`: the largest response in the series, negative = inhibition is -1.11%.
On to `Cc1cnc(C(=O)OCc2c(C)cc(C(C)(C)C)cc2C)cn1`, for which the largest response in the series, negative = inhibition was -9.1%.
For the compound `C=CCc1ccccc1OCC(=O)N/N=C/c1ccccc1OCC`, the largest response in the series, negative = inhibition is -17.8%.
Same read-out and setting: then `NNC(=O)c1nnn(-c2nonc2N)c1CN1CCCC1`, with 14.1%.
On the same count and under the same terms, next, `c1cnc(N2CCN(c3ccc4ccccc4n3)CC2)nc1`: -3.4%.
The same measure, in the same setting: then `CCn1c(SCC(=O)Nc2nccs2)nnc1-c1ccncc1`, with 2.26%; and `CCc1nc(Nc2ccc(NC(C)=O)cc2)c2oc3ccccc3c2n1`, with 3.27%.
For `CCOC(=O)C1=C(C)Nc2sc(C(=O)c3ccc(Br)cc3)c(N)c2C1c1ccc(C(=O)OC)cc1` (stereo not drawn), the largest response in the series, negative = inhibition was 15.8%.
Still for that read-out and setting: next, `Cc1nn(C)c(Oc2ccccc2)c1[N+](=O)[O-]`: 4.16%; `CCOC(=O)C(C)n1cnc2c(nnn2-c2cccc(OC)c2)c1=O` (stereo not drawn): 30.5%; `COc1ccc(NS(=O)(=O)c2cc3c(cc2C)N(C(C)=O)CCO3)cc1`: 15.7%.
With `COC(=O)NNC1=CC(=O)CC(C)(C)C1`, the largest response in the series, negative = inhibition is -3.96%.
Regarding `CC1CCN(C(=S)NC(=O)c2ccccc2Br)CC1`, the largest response in the series, negative = inhibition was 14.1%.
As to `CN(CCO)c1ccc(/C=N/Nc2nncc3ccccc23)cc1`, the largest response in the series, negative = inhibition is 6.72%.
Same read-out and setting: then `COc1ccc(OCC(=O)Nc2nnc(-c3ccco3)s2)cc1`, with -15%.
On the same count and under the same terms, next, `Cn1nc(-c2ccccc2)c2cc([N+](=O)[O-])ccc21`: 15.4%; `Cc1ccc(C)c2[nH]c(=O)c(CCNC(=O)c3cccs3)cc12`: 6.07%; `CCOC(=O)[C@]1(C(/C=C/c2ccco2)NC(=O)OC)CCCC1=O` (stereo partly drawn): -6.29%.
Consider `CN1C(=O)CN2CCc3ccccc3C2c2cc(Cl)ccc21` (stereo not drawn), for which the largest response in the series, negative = inhibition was 11%.
For the compound `CCCc1cc(C(=O)Nc2ccc(Cl)cn2)cs1`, the largest response in the series, negative = inhibition is 2.86%.
As to `CCCc1cc(=S)n2c([nH]c3ccccc32)c1C#N`, the Potency was 56.2 µM (active).
On to `C/C=C\C=C\C(=O)N1CC2(CC(c3cccc(NC(=O)/C(C)=C\C)c3)=NO2)C[C@H]1C(N)=O` (stereo partly drawn), for which the Potency is 15.8 µM (active).
Take `CCOc1ccc2nc(NCCNS(=O)(=O)c3ccccc3)c(C#N)cc2c1`: the Potency was 79.4 µM (active).
As to `O=C(Cc1ccccc1Cl)N1CCOCC1`, the largest response in the series, negative = inhibition was 17%.
Same read-out and setting: then `C[C@H]1Cc2c(COc3ccccc3)nc3c(c2CO1)CN(C(=O)NCc1ccco1)CC3`, with 2.41%.
For the compound `N#CC1=C(N)C(C#N)(C#N)[C@H](c2ccsc2)[C@H]2COCC=C12`, the Potency was 2.51 µM (active).
For `O=S(=O)(c1ccccc1)c1nc(-c2ccccc2)oc1NCCCN1CCOCC1`, the largest response in the series, negative = inhibition was 11.1%.
As for `CC(C)[C@@H](NC(=O)OC(C)(C)C)C(=O)NCC1CCC(C(=O)N[C@@H](Cc2ccccc2)C(=O)O)CC1` (stereo partly drawn), the largest response in the series, negative = inhibition was 6.54%.
